Measured values: PubChem BioAssay (EPA / NIEHS)
Records with an inconclusive call do not appear. Calls of active or inactive are those of the source. Rule for the calls: active = hit-call score of the fitted dose curve at least 0.9, where 1 is the maximum; inconclusive = response in the unintended direction; inactive = score below 0.9.

Experiments:
[1] = molecular target: Cellular tumor antigen p53 (Homo sapiens) (UniProt P04637); test: TOX21_p53_BLA_p2_ratio: Tox21 HCT-116 p53 Agonism Beta-lactamase Assay, Ratio, Phase 2 (AID 2283592)
Procedure, shortened: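 DMSO-normalized, positive-direction endpoint derived from the 460 nm/530 nm FRET ratio in HCT116 p53 beta-lactamase reporter cells exposed 16 h at 37C and loaded with CCF4-AM for 2 h.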

[2] = TOX21_p53_BLA_p3_viability: Viability Assessment in the Tox21 HCT-116 p53 Agonism Beta-lactamase Assay, Phase 3 (AID 2283593);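 note: cells exposed to compound for 16 h before reading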
Procedure, shortened: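 HCT116 cells, 4000/well, dosed 5 h after plating by pin transfer (217-fold dilution from DMSO stock) and incubated 16 h at 37C, 5% CO2. Viability read as ATP luminescence with CellTiter-Glo after 30 min at room temperature.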

[3] = molecular target: Cellular tumor antigen p53 (Homo sapiens) (UniProt P04637); test: TOX21_p53_BLA_p3_ratio: Tox21 HCT-116 p53 Agonism Beta-lactamase Assay, Ratio, Phase 3 (AID 2283596)
Procedure, shortened: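 Cells were seeded at 4000/well, rested 5 h at 37C, then dosed with DMSO compound solutions (217-fold dilution) for 16 h. CCF4-AM substrate was loaded for 2 h at room temperature, and the 460/530 nm emission ratio was fitted for gain of signal versus DMSO.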

[4] = TOX21_p53_BLA_p4_viability: Viability Assessment in the Tox21 HCT-116 p53 Agonism Beta-lactamase Assay, Phase 4 (AID 2283597);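 note: hits lower the luminescence signal meaning cytotoxicity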
Procedure, shortened: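 In this multiplexed secondary endpoint, HCT116 cells (4000 per well, compound at 5 h, 16 h treatment) received CellTiter-Glo after the beta-lactamase read. Luminescence after 30 min RT reflects ATP, and falling signal marks cytotoxicity.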

[5] = TOX21_p53_BLA_p5_viability: Viability Assessment in the Tox21 HCT-116 p53 Agonism Beta-lactamase Assay, Phase 5 (AID 2283600)
Procedure, shortened: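 Here cell health was gauged by ATP levels in wells holding 4000 cells, each treated 16 h with DMSO-delivered compounds at 217-fold dilution; reduced luminescence marked toxicity.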

[6] = molecular target: Cellular tumor antigen p53 (Homo sapiens) (UniProt P04637); test: TOX21_p53_BLA_p4_ratio: Tox21 HCT-116 p53 Agonism Beta-lactamase Assay, Ratio, Phase 4 (AID 2283601)
Procedure, shortened: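 HCT-116 p53 beta-lactamase reporter cells (4000/well) preincubated 5 h, then compound (217-fold dilution of DMSO stock) for 16 h at 37C. CCF4-AM substrate added 2 h at room temperature; 460/530 nm emission ratio fitted upward versus DMSO.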

[7] = molecular target: Cellular tumor antigen p53 (Homo sapiens) (UniProt P04637); test: TOX21_p53_BLA_p5_ratio: Tox21 HCT-116 p53 Agonism Beta-lactamase Assay, Ratio, Phase 5 (AID 2283599)
Procedure, shortened: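 HCT-116 p53-bla cells (4000/well) plated 5 h, dosed with compound (217-fold DMSO dilution) for 16 h at 37 C; CCF4-AM substrate 2 h at room temperature. Activity is the 460/530 nm emission ratio (405 nm excitation), fitted in gain-of-signal direction versus DMSO.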

Measured: outcome

Chain of Cellular tumor antigen p53 (Homo sapiens) (P04637 whole entry, looked up): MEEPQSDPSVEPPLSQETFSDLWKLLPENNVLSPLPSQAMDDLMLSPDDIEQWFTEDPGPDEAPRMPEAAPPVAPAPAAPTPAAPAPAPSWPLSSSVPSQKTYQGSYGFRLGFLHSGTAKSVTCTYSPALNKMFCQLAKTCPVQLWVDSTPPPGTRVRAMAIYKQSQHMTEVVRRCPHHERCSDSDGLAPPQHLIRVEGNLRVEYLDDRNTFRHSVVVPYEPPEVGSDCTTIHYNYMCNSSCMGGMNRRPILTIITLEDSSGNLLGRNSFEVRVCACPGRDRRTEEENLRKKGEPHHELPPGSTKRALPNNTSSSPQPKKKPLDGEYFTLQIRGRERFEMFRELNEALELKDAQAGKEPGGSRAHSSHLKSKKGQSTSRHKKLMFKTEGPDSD

O=C(O)c1c2ccccc2cc2ccccc12
inactive: [1] | [2] | [3] | [4] | [5] | [6]

COc1cc(NS(=O)(=O)c2ccc(N)cc2)nc(C)n1
inactive: [1] | [2] | [3] | [4] | [5]

O=S(O)(O)=S
inactive: [1] | [2] | [3] | [4] | [5] | [6]

CCOc1cc(CC(=O)N[C@@H](CC(C)C)c2ccccc2N2CCCCC2)ccc1C(=O)O
inactive: [1] | [2] | [3] | [4] | [6]

CCN(CC)CCNC(=O)c1ccc(NC(C)=O)cc1
inactive: [1] | [2] | [3] | [7] | [5]

COc1ccc(C=CC(=O)OCCC(C)C)cc1
inactive: [1] | [2] | [3] | [4] | [5]

C=C[C@]1(C)C[C@@H](OC(=O)CO)[C@]2(C)[C@H](C)CC[C@]3(CCC(=O)[C@H]32)[C@@H](C)[C@@H]1O
inactive: [1] | [2] | [3] | [4] | [5] | [6]

O=P(O)(O)OC(Cn1cncn1)(Cn1cncn1)c1ccc(F)cc1F
inactive: [1] | [2] | [3] | [7] | [5]
